{
  "source": "PubChem BioAssay (NCI)",
  "note": "Compounds without any hit were thinned out: in the full panel of roughly 83,000, 20% have a hit.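 Cell lines were cultured in 96-well plates, exposed to a single compound concentration, and assessed for percent growth 48 hours later.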 Values without a mark were called inactive. Active and inactive are the calls of the source. The calls were made as follows: active = growth percent below 10; inactive = the rest.",
  "data": [
    {"tested_on": "RPMI-8226 leukemia", "experiment": "NCI-60 one-dose screen, 48 h (100 = growth as untreated, 0 = no growth, -100 = all killed)", "settings": "10 µM unless noted", "values": [
      {"smiles": "COc1cccc(CC(C)=C(c2ccc(OCCN(C)C)cc2)c2ccc(OCCN(C)C)cc2)c1", "growth": "-31.1% (active)"},
      {"smiles": "N/C(=N\\C(N)=N\\c1nc2ccccc2s1)c1cccc(Br)c1", "growth": "83.3%"},
      {"smiles": "O=C(Nc1ccc(Cl)c(Cl)c1)NS(=O)(=O)c1cnccc1Oc1ccc(F)cc1", "growth": "-40.7% (active)"},
      {"smiles": "Cc1ccc(S(=O)(=O)NC(=O)n2cc(-c3ccncc3)c(-c3ccc(Cl)c(O)c3)n2)cc1", "growth": "99.9%"},
      {"smiles": "CCN(CC)CCC(CNc1ccnc2cc(Cl)ccc12)c1ccc(Cl)cc1", "note": "(stereo not drawn)", "growth": "-0.553% (active)"},
      {"smiles": "CCN(CC)CCOc1ccc(Cl)c(C)c1", "growth": "99.9%"},
      {"smiles": "OC(c1cc2cc(Br)ccc2c2cc(Br)ccc12)C1CCCCN1", "note": "(stereo not drawn)", "growth": "-38.9% (active)"},
      {"smiles": "CCN(CC)CCC(CNc1ccnc2cc(Cl)ccc12)c1ccccc1", "note": "(stereo not drawn)", "growth": "59.3%"},
      {"smiles": "CCCCCCCCCCCCNC(=O)[C@H]1CSC(c2cc3ccccc3s2)N1", "note": "(stereo partly drawn)", "growth": "18.7%"},
      {"smiles": "CCCCCCN1CSC(=S)N(CCCCCC)C1", "growth": "86.5%"},
      {"smiles": "CC1(c2ccc(Cl)cc2)OC(=O)CC(=O)O1", "growth": "102%"},
      {"smiles": "O=C(NS(=O)(=O)c1ccc2ccccc2c1)n1cc(-c2ccncc2)c(-c2ccc(Cl)c(O)c2)n1", "growth": "60.2%"},
      {"smiles": "CN(C)CCOC(=O)Nc1ccccc1Cl", "growth": "93.1%"},
      {"smiles": "Cc1c(C(=O)/C=C/c2csc3ccccc23)[n+](=O)c2ccccc2n1[O-]", "growth": "7.86% (active)"},
      {"smiles": "CN(C)CCCN(c1nc(C(Cl)(Cl)Cl)ns1)c1nc(C(Cl)(Cl)Cl)ns1", "growth": "9.37% (active)"},
      {"smiles": "CC[N+](CC)=c1cc2oc3cc(N(C)C)ccc3nc-2cc1C", "growth": "45.3%"},
      {"smiles": "CCN(CC)CCC(CNc1c2ccc(Cl)cc2nc2ccc(OC)cc12)c1ccccc1", "note": "(stereo not drawn)", "growth": "-23.6% (active)"},
      {"smiles": "CN1CCN(Cc2ccc(NC(=O)c3nc4ccc5[nH]ncc5c4c4c3CCC4)cc2C(F)(F)F)CC1", "growth": "-37% (active)"},
      {"smiles": "COc1ccc(N=Cc2c(O)ccc3c2oc2cc(Cl)c(O)c(Cl)c23)cc1", "growth": "78.3%"},
      {"smiles": "O=C(O)C1CCCCN1c1nc(Cl)nc(Cl)n1", "note": "(stereo not drawn)", "growth": "109%"},
      {"smiles": "C=CCn1c2ccccc2c2c3c(c4c5ccccc5n(CC=C)c4c21)C(=O)N(O)C3=O", "growth": "24.4%"},
      {"smiles": "Nc1cccc(Cl)c1N", "growth": "69.3%"},
      {"smiles": "O=C(NS(=O)(=O)c1ccccc1)n1cc(-c2ccncc2)c(-c2ccc(Cl)c(O)c2)n1", "growth": "97.4%"},
      {"smiles": "Cc1csc(NC(c2ccc(Br)cc2)c2c(C)nc3ccccn23)n1", "note": "(stereo not drawn)", "growth": "74.7%"},
      {"smiles": "O=S(=O)(c1ccc(OCCO)cc1)c1ccc(OCCO)cc1", "growth": "81%"},
      {"smiles": "COc1cc(-c2nn(C(=O)NS(=O)(=O)c3ccccc3)cc2-c2ccncc2)ccc1Cl", "growth": "74.2%"},
      {"smiles": "N=c1ccc2nc3ccc(N)cc3sc-2c1", "growth": "30%"},
      {"smiles": "Cc1ccc(Cc2c(C=O)nc(N)[nH]c2=O)c2ccccc12", "growth": "99.6%"},
      {"smiles": "CCN(CC)CCCC(C)Nc1c2ccc(Cl)cc2nc2cc(OC)c(OC)cc12", "note": "(stereo not drawn)", "growth": "-33% (active)"},
      {"smiles": "CCCCCCCCCCCCNC(=O)[C@H]1CSC(c2ccsc2)N1", "note": "(stereo partly drawn)", "growth": "34.3%"},
      {"smiles": "CC(C)(C)NCCC(O)c1cc2c(Cl)cc(Cl)cc2c2cc(C(F)(F)F)ccc12", "note": "(stereo not drawn)", "growth": "-40% (active)"},
      {"smiles": "COc1cc2c(cc1O)CCN1C[C@@H](CC(C)C)[C@@H](O)C[C@@H]21", "growth": "92.5%"},
      {"smiles": "Nc1ccc(C(=O)CSc2nc3ccccc3[nH]2)cc1", "growth": "103%"},
      {"smiles": "CCCC(=O)Oc1ccc(/C(=C(\\C)c2ccccc2)c2ccc(OCCN(CC)CC)cc2)cc1", "growth": "55.4%"},
      {"smiles": "C/C=C(\\C)C(C(=O)NC1CCCCC1)N(C(=O)C1CCc2cc(F)ccc2O1)c1ccc(Cl)cc1", "note": "(stereo not drawn)", "growth": "100%"},
      {"smiles": "Cn1ccc(=O)c(S(N)(=O)=O)c1", "growth": "66.5%"},
      {"smiles": "O=c1[nH]c(NCc2ccccc2)nc2nc(Nc3ccc(NC(=S)Nc4ccccc4)cc3)nc(-c3ccc(O)cc3O)c12", "growth": "90.8%"},
      {"smiles": "COc1ccc(-n2c(-c3ccccc3)c(-c3ccccc3)c3c(SCC(=O)N/N=C/c4ccc(Cl)cc4)ncnc32)cc1", "growth": "87.4%"},
      {"smiles": "COc1ccc(S(=O)(=O)NCCCNc2nccc(-c3c(-c4cccc([N+](=O)[O-])c4)nc4sccn34)n2)cc1", "growth": "11.5%"}
    ]},
    {"tested_on": "OVCAR-8 ovarian", "experiment": "NCI-60 one-dose screen, 48 h (100 = growth as untreated, 0 = no growth, -100 = all killed)", "settings": "10 µM unless noted", "values": [
      {"smiles": "COc1cccc(CC(C)=C(c2ccc(OCCN(C)C)cc2)c2ccc(OCCN(C)C)cc2)c1", "growth": "-2.71% (active)"},
      {"smiles": "N/C(=N\\C(N)=N\\c1nc2ccccc2s1)c1cccc(Br)c1", "growth": "72.6%"},
      {"smiles": "O=C(Nc1ccc(Cl)c(Cl)c1)NS(=O)(=O)c1cnccc1Oc1ccc(F)cc1", "growth": "55.4%"},
      {"smiles": "Cc1ccc(S(=O)(=O)NC(=O)n2cc(-c3ccncc3)c(-c3ccc(Cl)c(O)c3)n2)cc1", "growth": "99%"},
      {"smiles": "CCN(CC)CCC(CNc1ccnc2cc(Cl)ccc12)c1ccc(Cl)cc1", "note": "(stereo not drawn)", "growth": "1.27% (active)"},
      {"smiles": "CCN(CC)CCOc1ccc(Cl)c(C)c1", "growth": "104%"},
      {"smiles": "OC(c1cc2cc(Br)ccc2c2cc(Br)ccc12)C1CCCCN1", "note": "(stereo not drawn)", "growth": "-69.4% (active)"},
      {"smiles": "CCN(CC)CCC(CNc1ccnc2cc(Cl)ccc12)c1ccccc1", "note": "(stereo not drawn)", "growth": "61.2%"},
      {"smiles": "CCCCCCCCCCCCNC(=O)[C@H]1CSC(c2cc3ccccc3s2)N1", "note": "(stereo partly drawn)", "growth": "-32.9% (active)"},
      {"smiles": "CCCCCCN1CSC(=S)N(CCCCCC)C1", "growth": "103%"},
      {"smiles": "CC1(c2ccc(Cl)cc2)OC(=O)CC(=O)O1", "growth": "105%"},
      {"smiles": "O=C(NS(=O)(=O)c1ccc2ccccc2c1)n1cc(-c2ccncc2)c(-c2ccc(Cl)c(O)c2)n1", "growth": "72.5%"},
      {"smiles": "CN(C)CCOC(=O)Nc1ccccc1Cl", "growth": "109%"},
      {"smiles": "Cc1c(C(=O)/C=C/c2csc3ccccc23)[n+](=O)c2ccccc2n1[O-]", "growth": "21.1%"},
      {"smiles": "CN(C)CCCN(c1nc(C(Cl)(Cl)Cl)ns1)c1nc(C(Cl)(Cl)Cl)ns1", "growth": "55.3%"},
      {"smiles": "CC[N+](CC)=c1cc2oc3cc(N(C)C)ccc3nc-2cc1C", "growth": "8.33% (active)"},
      {"smiles": "CCN(CC)CCC(CNc1c2ccc(Cl)cc2nc2ccc(OC)cc12)c1ccccc1", "note": "(stereo not drawn)", "growth": "-15.1% (active)"},
      {"smiles": "CN1CCN(Cc2ccc(NC(=O)c3nc4ccc5[nH]ncc5c4c4c3CCC4)cc2C(F)(F)F)CC1", "growth": "-53.8% (active)"},
      {"smiles": "COc1ccc(N=Cc2c(O)ccc3c2oc2cc(Cl)c(O)c(Cl)c23)cc1", "growth": "93.8%"},
      {"smiles": "O=C(O)C1CCCCN1c1nc(Cl)nc(Cl)n1", "note": "(stereo not drawn)", "growth": "99.3%"},
      {"smiles": "C=CCn1c2ccccc2c2c3c(c4c5ccccc5n(CC=C)c4c21)C(=O)N(O)C3=O", "growth": "22.9%"},
      {"smiles": "Nc1cccc(Cl)c1N", "growth": "105%"},
      {"smiles": "O=C(NS(=O)(=O)c1ccccc1)n1cc(-c2ccncc2)c(-c2ccc(Cl)c(O)c2)n1", "growth": "105%"},
      {"smiles": "Cc1csc(NC(c2ccc(Br)cc2)c2c(C)nc3ccccn23)n1", "note": "(stereo not drawn)", "growth": "88.6%"},
      {"smiles": "O=S(=O)(c1ccc(OCCO)cc1)c1ccc(OCCO)cc1", "growth": "102%"},
      {"smiles": "COc1cc(-c2nn(C(=O)NS(=O)(=O)c3ccccc3)cc2-c2ccncc2)ccc1Cl", "growth": "20.4%"},
      {"smiles": "N=c1ccc2nc3ccc(N)cc3sc-2c1", "growth": "13.5%"},
      {"smiles": "Cc1ccc(Cc2c(C=O)nc(N)[nH]c2=O)c2ccccc12", "growth": "89.6%"},
      {"smiles": "CCN(CC)CCCC(C)Nc1c2ccc(Cl)cc2nc2cc(OC)c(OC)cc12", "note": "(stereo not drawn)", "growth": "14.1%"},
      {"smiles": "CCCCCCCCCCCCNC(=O)[C@H]1CSC(c2ccsc2)N1", "note": "(stereo partly drawn)", "growth": "-49.4% (active)"},
      {"smiles": "CC(C)(C)NCCC(O)c1cc2c(Cl)cc(Cl)cc2c2cc(C(F)(F)F)ccc12", "note": "(stereo not drawn)", "growth": "-81.1% (active)"},
      {"smiles": "COc1cc2c(cc1O)CCN1C[C@@H](CC(C)C)[C@@H](O)C[C@@H]21", "growth": "101%"},
      {"smiles": "Nc1ccc(C(=O)CSc2nc3ccccc3[nH]2)cc1", "growth": "105%"},
      {"smiles": "CCCC(=O)Oc1ccc(/C(=C(\\C)c2ccccc2)c2ccc(OCCN(CC)CC)cc2)cc1", "growth": "83.3%"},
      {"smiles": "C/C=C(\\C)C(C(=O)NC1CCCCC1)N(C(=O)C1CCc2cc(F)ccc2O1)c1ccc(Cl)cc1", "note": "(stereo not drawn)", "growth": "98.3%"},
      {"smiles": "Cn1ccc(=O)c(S(N)(=O)=O)c1", "growth": "101%"},
      {"smiles": "O=c1[nH]c(NCc2ccccc2)nc2nc(Nc3ccc(NC(=S)Nc4ccccc4)cc3)nc(-c3ccc(O)cc3O)c12", "growth": "87.4%"},
      {"smiles": "COc1ccc(-n2c(-c3ccccc3)c(-c3ccccc3)c3c(SCC(=O)N/N=C/c4ccc(Cl)cc4)ncnc32)cc1", "growth": "85.3%"},
      {"smiles": "COc1ccc(S(=O)(=O)NCCCNc2nccc(-c3c(-c4cccc([N+](=O)[O-])c4)nc4sccn34)n2)cc1", "growth": "29.8%"}
    ]}
  ]
}
